Measurements taken from the supplement of paper PMC10849652.
Targets with a hit are over-represented here; the source holds about 8,800 in all. About 0.5% of all pairs of compound and target were hits. A number with no mark means an inactive call.

Experiments:
Assay in all cases: log2 fold change, soluble protein after heating vs DMSO (PISA); higher = thermal stabilisation; K562 lysate, 10 uM; active = over 0.2 and 3.5 SD of the protein, either way, in both replicates (recomputed)
nilotinib = compound: Cc1cn(-c2cc(NC(=O)c3ccc(C)c(Nc4nccc(-c5cccnc5)n4)c3)cc(C(F)(F)F)c2)cn1 [nilotinib]
Summary of the method: (§1)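 K562 pellets were dounce-homogenised in PBS pH 7.4 with 1 mM MgCl2, and the crude extract at 1 mg/mL protein was treated with 10 μM compound for 30 min. Aliquots were heated for 3 min across 48°C-58°C, pooled, and brought to 0.5% NP-40 at 4°C; soluble protein was the supernatant after 21,000xg for 90 min. Soluble protein was quantified by TMTpro 16plex LC-MS/MS with channel sums equalised, and reported as log2 fold change in thermal stability against DMSO controls, with values from duplicates.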

[1] = compound: Cc1nc(Nc2n[nH]c3c2CN(C(=O)N[C@H](CN(C)C)c2ccccc2)C3(C)C)c2sccc2n1
Summary of the method: as §1

dasatinib = compound: Cc1nc(Nc2ncc(C(=O)Nc3c(C)cccc3Cl)s2)cc(N2CCN(CCO)CC2)n1 [dasatinib]
Summary of the method: as §1

[2] = compound: Cc1ncc(-c2ccnc(Nc3ccc(S(C)(=O)=O)cc3)n2)n1C(C)C
Summary of the method: as §1

[3] = compound: Cn1cc(-c2ccc3c(c2)CCN3C(=O)Cc2cccc(C(F)(F)F)c2)c2c(N)ncnc21
Summary of the method: as §1

quisinostat = compound: Cn1cc(CNCC2CCN(c3ncc(C(=O)NO)cn3)CC2)c2ccccc21 [quisinostat]
Summary of the method: as §1

tipifarnib = compound: Cn1cncc1[C@@](N)(c1ccc(Cl)cc1)c1ccc2c(c1)c(-c1cccc(Cl)c1)cc(=O)n2C [tipifarnib]
Summary of the method: as §1

[4] = compound: NC(=O)Nc1cc(-c2cccc(F)c2)sc1C(=O)N[C@H]1CCCNC1
Summary of the method: as §1

[5] = compound: NC(=O)c1cnc(N[C@@H]2CCCC[C@@H]2N)nc1Nc1cccc(-n2nccn2)c1
Summary of the method: as §1

[6] = compound: NC1(c2ccc(-c3nc4ccn5c(=O)[nH]nc5c4cc3-c3ccccc3)cc2)CCC1
Summary of the method: as §1

[7] = compound: NCC(=O)Nc1ccc(-n2nc(C(F)(F)F)cc2-c2ccc3c(ccc4ccccc43)c2)cc1
Summary of the method: as §1

vorinostat = compound: O=C(CCCCCCC(=O)Nc1ccccc1)NO [vorinostat]
Summary of the method: as §1

silmitasertib = compound: O=C(O)c1ccc2c(c1)nc(Nc1cccc(Cl)c1)c1ccncc12 [silmitasertib]
Summary of the method: as §1

[8] = compound: O=C1NC(=O)C(c2cnc3ccccn23)=C1c1cn2c3c(cc(F)cc13)CN(C(=O)N1CCCCC1)CC2
Summary of the method: as §1

entospletinib = compound: c1cn2cc(-c3ccc4cn[nH]c4c3)nc(Nc3ccc(N4CCOCC4)cc3)c2n1 [entospletinib]
Summary of the method: as §1

UniProt P21359, sequence (P21359 whole entry, looked up): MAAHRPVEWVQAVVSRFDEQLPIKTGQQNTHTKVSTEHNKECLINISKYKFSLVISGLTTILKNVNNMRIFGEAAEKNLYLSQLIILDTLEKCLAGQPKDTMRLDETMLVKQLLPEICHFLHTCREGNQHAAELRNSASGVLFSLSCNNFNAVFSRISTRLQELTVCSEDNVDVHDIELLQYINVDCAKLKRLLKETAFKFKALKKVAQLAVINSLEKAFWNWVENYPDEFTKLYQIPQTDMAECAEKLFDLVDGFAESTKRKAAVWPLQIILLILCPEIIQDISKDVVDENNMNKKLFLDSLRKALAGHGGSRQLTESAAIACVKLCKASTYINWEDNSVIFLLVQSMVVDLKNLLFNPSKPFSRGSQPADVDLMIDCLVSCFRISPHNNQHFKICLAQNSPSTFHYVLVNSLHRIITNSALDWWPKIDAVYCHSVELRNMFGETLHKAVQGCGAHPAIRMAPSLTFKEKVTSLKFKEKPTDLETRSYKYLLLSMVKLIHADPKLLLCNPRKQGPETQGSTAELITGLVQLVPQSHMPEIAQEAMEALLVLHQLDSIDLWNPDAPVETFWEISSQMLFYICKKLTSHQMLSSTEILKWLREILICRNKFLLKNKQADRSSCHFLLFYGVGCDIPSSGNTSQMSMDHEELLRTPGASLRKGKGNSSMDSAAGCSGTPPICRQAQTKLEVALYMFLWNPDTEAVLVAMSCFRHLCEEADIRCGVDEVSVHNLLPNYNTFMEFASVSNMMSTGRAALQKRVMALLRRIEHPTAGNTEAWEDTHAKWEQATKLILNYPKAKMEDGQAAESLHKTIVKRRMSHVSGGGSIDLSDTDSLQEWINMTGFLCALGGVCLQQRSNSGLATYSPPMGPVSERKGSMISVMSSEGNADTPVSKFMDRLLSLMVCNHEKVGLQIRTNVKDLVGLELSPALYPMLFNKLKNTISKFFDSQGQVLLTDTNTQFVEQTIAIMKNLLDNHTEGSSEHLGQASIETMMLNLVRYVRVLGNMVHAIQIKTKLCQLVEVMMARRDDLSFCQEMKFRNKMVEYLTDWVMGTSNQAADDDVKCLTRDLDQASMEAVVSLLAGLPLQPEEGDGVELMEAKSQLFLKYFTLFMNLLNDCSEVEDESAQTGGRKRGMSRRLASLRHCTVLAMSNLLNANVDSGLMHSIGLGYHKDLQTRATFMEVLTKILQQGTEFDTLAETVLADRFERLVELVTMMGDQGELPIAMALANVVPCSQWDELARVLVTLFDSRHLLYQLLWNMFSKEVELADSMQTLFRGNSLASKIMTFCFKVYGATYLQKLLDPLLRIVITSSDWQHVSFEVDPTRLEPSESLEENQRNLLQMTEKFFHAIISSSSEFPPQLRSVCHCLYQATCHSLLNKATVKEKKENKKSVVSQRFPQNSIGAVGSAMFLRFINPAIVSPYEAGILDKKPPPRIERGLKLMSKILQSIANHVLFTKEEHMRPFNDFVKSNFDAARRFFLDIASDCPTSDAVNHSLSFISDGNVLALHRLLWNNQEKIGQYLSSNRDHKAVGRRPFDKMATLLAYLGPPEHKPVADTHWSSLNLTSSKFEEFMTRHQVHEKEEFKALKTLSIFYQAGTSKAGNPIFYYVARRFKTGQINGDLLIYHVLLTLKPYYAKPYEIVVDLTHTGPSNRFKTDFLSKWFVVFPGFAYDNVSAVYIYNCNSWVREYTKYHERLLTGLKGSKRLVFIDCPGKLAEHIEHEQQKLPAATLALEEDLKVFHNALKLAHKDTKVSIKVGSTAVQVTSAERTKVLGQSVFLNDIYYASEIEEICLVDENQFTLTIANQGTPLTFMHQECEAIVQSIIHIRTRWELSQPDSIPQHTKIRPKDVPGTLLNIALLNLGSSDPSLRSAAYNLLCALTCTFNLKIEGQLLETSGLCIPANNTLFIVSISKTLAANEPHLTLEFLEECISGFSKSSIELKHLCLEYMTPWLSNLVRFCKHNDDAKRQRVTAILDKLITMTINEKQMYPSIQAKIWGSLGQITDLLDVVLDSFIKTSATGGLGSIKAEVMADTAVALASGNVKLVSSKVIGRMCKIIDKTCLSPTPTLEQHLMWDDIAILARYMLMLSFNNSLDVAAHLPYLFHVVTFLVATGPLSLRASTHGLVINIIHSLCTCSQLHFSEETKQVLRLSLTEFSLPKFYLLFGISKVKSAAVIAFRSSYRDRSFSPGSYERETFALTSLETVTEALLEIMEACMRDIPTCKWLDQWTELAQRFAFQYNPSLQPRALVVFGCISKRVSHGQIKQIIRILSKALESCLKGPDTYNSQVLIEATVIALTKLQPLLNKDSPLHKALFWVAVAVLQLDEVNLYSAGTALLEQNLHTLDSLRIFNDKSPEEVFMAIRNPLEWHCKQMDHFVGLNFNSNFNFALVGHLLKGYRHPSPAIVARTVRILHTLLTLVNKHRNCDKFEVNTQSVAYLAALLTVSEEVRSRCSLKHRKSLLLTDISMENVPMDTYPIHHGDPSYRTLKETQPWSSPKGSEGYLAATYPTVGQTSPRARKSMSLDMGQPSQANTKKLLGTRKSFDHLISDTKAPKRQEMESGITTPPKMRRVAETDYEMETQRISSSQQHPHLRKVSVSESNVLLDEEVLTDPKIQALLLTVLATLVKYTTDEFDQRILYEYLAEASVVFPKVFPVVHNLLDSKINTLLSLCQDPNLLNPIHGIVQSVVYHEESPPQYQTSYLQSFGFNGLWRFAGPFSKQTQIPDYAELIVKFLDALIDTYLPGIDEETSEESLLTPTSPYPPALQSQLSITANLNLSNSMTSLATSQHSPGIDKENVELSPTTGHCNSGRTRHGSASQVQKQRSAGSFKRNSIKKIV
UniProt Q9Y6C9, sequence (Q9Y6C9 whole entry, looked up): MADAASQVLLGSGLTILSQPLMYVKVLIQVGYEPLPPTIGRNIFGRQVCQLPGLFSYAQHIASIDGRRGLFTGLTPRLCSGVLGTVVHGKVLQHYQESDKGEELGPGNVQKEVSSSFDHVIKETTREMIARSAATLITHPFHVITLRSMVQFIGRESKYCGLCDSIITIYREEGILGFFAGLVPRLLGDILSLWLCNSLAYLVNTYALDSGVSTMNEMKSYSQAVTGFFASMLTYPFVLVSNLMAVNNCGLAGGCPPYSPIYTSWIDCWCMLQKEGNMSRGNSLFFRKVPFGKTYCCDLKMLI
UniProt Q96KB5, sequence (Q96KB5 whole entry, looked up): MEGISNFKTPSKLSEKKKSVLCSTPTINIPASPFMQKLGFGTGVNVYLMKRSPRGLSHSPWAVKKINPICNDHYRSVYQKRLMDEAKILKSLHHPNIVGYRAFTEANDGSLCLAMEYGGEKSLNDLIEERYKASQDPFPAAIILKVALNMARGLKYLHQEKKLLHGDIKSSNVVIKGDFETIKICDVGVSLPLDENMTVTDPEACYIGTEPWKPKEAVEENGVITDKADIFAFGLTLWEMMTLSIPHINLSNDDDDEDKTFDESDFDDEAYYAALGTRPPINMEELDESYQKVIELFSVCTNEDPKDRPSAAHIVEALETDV
UniProt Q8TAT6, sequence (Q8TAT6 whole entry, looked up): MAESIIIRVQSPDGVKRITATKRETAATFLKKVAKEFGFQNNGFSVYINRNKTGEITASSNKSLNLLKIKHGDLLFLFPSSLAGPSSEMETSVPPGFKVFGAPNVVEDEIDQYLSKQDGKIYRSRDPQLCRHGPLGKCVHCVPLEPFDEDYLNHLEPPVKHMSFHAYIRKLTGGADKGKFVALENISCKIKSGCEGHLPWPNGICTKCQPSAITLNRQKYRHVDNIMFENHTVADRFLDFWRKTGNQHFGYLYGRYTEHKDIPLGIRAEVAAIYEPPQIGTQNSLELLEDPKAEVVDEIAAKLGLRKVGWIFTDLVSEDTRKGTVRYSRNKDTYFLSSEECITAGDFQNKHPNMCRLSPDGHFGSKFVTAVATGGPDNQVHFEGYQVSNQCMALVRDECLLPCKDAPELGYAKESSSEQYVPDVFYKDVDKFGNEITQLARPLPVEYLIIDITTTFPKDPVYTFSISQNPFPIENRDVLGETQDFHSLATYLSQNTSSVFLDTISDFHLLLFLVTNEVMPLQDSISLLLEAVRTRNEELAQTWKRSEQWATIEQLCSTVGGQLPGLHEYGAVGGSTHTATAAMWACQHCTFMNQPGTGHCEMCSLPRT
UniProt Q9NZT2, sequence (Q9NZT2 whole entry, looked up): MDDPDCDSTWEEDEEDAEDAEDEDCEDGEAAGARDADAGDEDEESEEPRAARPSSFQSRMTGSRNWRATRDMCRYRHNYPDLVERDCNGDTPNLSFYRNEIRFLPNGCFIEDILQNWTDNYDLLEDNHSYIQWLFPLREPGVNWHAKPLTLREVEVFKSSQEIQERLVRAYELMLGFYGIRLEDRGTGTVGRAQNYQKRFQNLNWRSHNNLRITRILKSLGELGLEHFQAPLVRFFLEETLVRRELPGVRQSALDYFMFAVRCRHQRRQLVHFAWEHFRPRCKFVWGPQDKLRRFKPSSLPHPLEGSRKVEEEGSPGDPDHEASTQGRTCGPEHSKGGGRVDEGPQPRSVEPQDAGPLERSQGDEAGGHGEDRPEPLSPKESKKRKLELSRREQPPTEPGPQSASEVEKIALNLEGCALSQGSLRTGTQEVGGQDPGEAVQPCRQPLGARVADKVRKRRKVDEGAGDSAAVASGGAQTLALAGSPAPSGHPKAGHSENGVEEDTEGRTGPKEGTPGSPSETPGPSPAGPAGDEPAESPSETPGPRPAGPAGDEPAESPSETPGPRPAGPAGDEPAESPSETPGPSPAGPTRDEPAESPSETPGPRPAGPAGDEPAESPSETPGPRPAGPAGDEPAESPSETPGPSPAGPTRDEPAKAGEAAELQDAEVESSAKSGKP
UniProt Q9UDX5, sequence (Q9UDX5 whole entry, looked up): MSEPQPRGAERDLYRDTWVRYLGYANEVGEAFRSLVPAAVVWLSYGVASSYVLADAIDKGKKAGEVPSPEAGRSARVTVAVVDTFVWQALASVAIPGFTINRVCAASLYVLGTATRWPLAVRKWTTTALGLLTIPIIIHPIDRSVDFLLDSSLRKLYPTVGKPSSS

Target | log2 fold change (nilotinib) | log2 fold change [1] | log2 fold change (dasatinib) | log2 fold change [2] | log2 fold change [3] | log2 fold change (quisinostat) | log2 fold change (tipifarnib) | log2 fold change [4] | log2 fold change [5] | log2 fold change [6] | log2 fold change [7] | log2 fold change (vorinostat) | log2 fold change (silmitasertib) | log2 fold change [8] | log2 fold change (entospletinib)
NUB1 (UniProt Q9Y5A7) | -0.021 | 0.025 | -0.03 | 0.028 | 0.014 | 0.035 | 0.003 | 0.018 | 0.004 | -0.002 | -0.004 | -0.333 (active) | -0.027 | 0.031 | 0.001
NUDT5 (UniProt Q9UKK9) | 0.021 | 0 | 0.045 | 0.008 | -0.024 | -0.016 | -0.013 | -0.018 | -0.013 | -0.014 | -0.018 | 0.1 | -0.021 | 0.02 | 0.012
NACC1 (UniProt Q96RE7) | -0.013 | 0.031 | -0.006 | -0.007 | 0.022 | -0.024 | -0.008 | -0.04 | 0.022 | 0.015 | -0.014 | -0.231 (active) | 0.024 | -0.004 | -0.036
NF1 (UniProt P21359) | -0.021 | 0.053 | 0.007 | -0.039 | 0.024 | -0.059 | 0.018 | 0.041 | 0.016 | -0.016 | 0.03 | -0.634 (active) | 0.037 | 0.01 | 0.025
MTCH2 (UniProt Q9Y6C9) | 0.044 | -0.005 | 0 | -0.014 | -0.024 | -0.104 | 0.018 | 0 | -0.027 | 0.001 | -0.016 | -0.432 (active) | -0.001 | -0.075 | 0.026
NAA30 (UniProt Q147X3) | -0.036 | 0.019 | -0.042 | 0.059 | -0.005 | 0.032 | -0.097 | 0.001 | -0.018 | 0.041 | -0.019 | -0.235 (active) | 0.047 | 0.009 | -0.003
MYO9A isoform 4 (UniProt B2RTY4) | 0.059 | -0.044 | -0.176 | 0 | 0.052 | -0.074 | -0.005 | 0.112 | 0.039 | -0.112 | -0.051 | 0.084 | -0.019 | -0.03 | –
MTFP1 (UniProt Q9UDX5) | 0.044 | -0.021 | 0.069 | 0.043 | 0.008 | 0.133 | -0.014 | 0.02 | -0.103 | -0.004 | -0.04 | 0.102 | -0.007 | 0.02 | -0.009
MYD88 isoform 6 (UniProt Q99836) | -0.003 | 0.001 | -0.021 | -0.027 | 0.024 | -0.033 | 0.004 | 0 | 0.03 | 0.054 | -0.005 | -0.366 (active) | 0.023 | -0.05 | 0.033
NCAPH2 (UniProt Q6IBW4) | -0.029 | 0 | -0.011 | -0.048 | 0.066 | 0.051 | -0.014 | 0.058 | 0.004 | 0.025 | 0.052 | -0.277 (active) | 0 | 0.037 | -0.008
MYO1C (UniProt O00159) | 0.019 | -0.013 | 0.112 | 0.005 | -0.038 | -0.052 | 0.019 | -0.082 | 0 | -0.087 | -0.017 | -0.171 | 0.015 | 0.11 | 0.033
PANK4 (UniProt Q9NVE7) | 0.028 | -0.006 | -0.086 | -0.006 | 0.003 | -0.054 | 0.009 | 0.038 | -0.003 | -0.045 | 0.012 | -0.423 (active) | -0.03 | 0.055 | 0.035
OSBPL6 isoform 5 (UniProt Q9BZF3) | 0.281 | 0.018 | -0.082 | -0.045 | 0.036 | -0.07 | -0.003 | 0.122 | 0.007 | -0.238 | -0.082 | -0.195 | 0.25 | -0.026 | 0.113
MSH6 (UniProt P52701) | -0.005 | 0.011 | -0.073 | -0.002 | 0.03 | -0.091 | -0.009 | 0.072 | 0.006 | -0.045 | 0.008 | -0.287 (active) | 0.063 | 0.016 | -0.012
NCAPG (UniProt Q9BPX3) | 0.01 | 0.002 | -0.062 | 0 | 0.007 | -0.08 | 0 | 0.012 | -0.004 | -0.019 | -0.001 | -0.283 (active) | 0.029 | -0.003 | -0.002
NPLOC4 isoform 2 (UniProt Q8TAT6) | -0.005 | 0.007 | 0.019 | 0.007 | 0.004 | -0.037 | 0 | -0.006 | 0.018 | -0.023 | 0 | 0.028 | -0.016 | 0.018 | 0.031
NARS2 (UniProt Q96I59) | 0.019 | -0.027 | -0.046 | -0.014 | 0.026 | -0.023 | 0.007 | 0.051 | 0.037 | -0.037 | 0.063 | -0.344 (active) | 0.05 | -0.029 | -0.079
OGFR (UniProt Q9NZT2) | -0.016 | 0.021 | -0.022 | -0.005 | 0.042 | -0.004 | 0.04 | 0.02 | -0.001 | 0.028 | -0.036 | -0.285 (active) | 0.02 | -0.018 | -0.061
PAK4 (UniProt O96013) | -0.015 | 0.71 (active) | 0.141 | 0.264 | -0.081 | -0.269 | -0.016 | 0.9 (active) | 0.473 | 0.257 | -0.003 | -0.458 | -0.038 | 0.028 | 0.05
PBK (UniProt Q96KB5) | -0.01 | 0.006 | -0.035 | 0.017 | 0.017 | -0.02 | 0.033 | 0.032 | 0.017 | 0.024 | -0.029 | -0.269 (active) | 0.013 | -0.021 | 0.035
MTMR6 (UniProt Q9Y217) | -0.04 | 0.063 | -0.036 | -0.026 | -0.076 | -0.116 | -0.024 | 0.086 | -0.007 | -0.032 | -0.018 | -0.276 (active) | 0.027 | -0.027 | 0.003
